Screening results as filed in PubChem.
TDP1 cell CPT – qHTS for Inhibitors of human tyrosyl-DNA phosphodiesterase 1 (TDP1): qHTS in cells in presence of CPT. Potency, µM (highest dose often 46.2 µM), for inactives: top-dose activity change, negative = growth inhibition, usual class: inhibitors. actives 12% (n = 420,000). chicken DT40 Tdp1-/-;hTDP1 cells + 20 nM CPT, ATP luminescence, 48 h. AID 686979, 2013; note: potency is the fitted concentration of half-maximal effect; nearly all actives have a fitted effect of over 55% in size
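Chicken DT40 Tdp1-/- cells complemented with human TDP1, 400 cells/well, exposed to compounds plus 20 nM camptothecin for at least 48 h at 37 C; viability read as ATP content by CellTiter-Glo luminescence.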
DT40 TDP1 no CPT – qHTS for Inhibitors of human tyrosyl-DNA phosphodiesterase 1 (TDP1): qHTS in cells in absence of CPT. actives 15% (n = 420,000). Potency, µM (titrated, usually from 46.2 µM), for inactives: at the top dose activity change, negative = growth inhibition, hits mostly inhibitors. DT40 Tdp1-/- hTDP1 cells, no CPT, ATP luminescence, 48 h; note: potency is the fitted concentration of half-maximal effect; nearly all actives have a fitted effect of over 55% in size
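Stably hTDP1-transfected Tdp1-null chicken DT40 cells were treated with library compounds minus camptothecin and grown for at least 48 hr at 37 °C, after which cellular ATP was quantified by luminescence.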
IL-1B inflam inh – qHTS for Inhibitors of Inflammasome Signaling: IL-1-beta AlphaLISA Primary Screen. THP-1 LPS/ATP IL-1B secretion, AlphaLISA, 16 h; hits give low values. activity change, % at 57.5 µM. actives 4.7% (n = 360,000); in the data active = activity change below about -50%; inconclusive = mostly about -30% to -49%
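Secreted IL-1B measured by AlphaLISA bead assay after 16 h compound exposure of THP-1 cells; compounds (final up to 57.5 uM) added 1 h before LPS (250 ng/mL) and ATP (1.25 mM) stimulation; lower signal means less secretion.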
HT1080 IDH1KD tx – qHTS for induction of synthetic lethality in tumor cells producing 2HG: qHTS for the HT-1080-IDH1KD cell line; HT-1080 IDH1 knockdown viability, ATP luminescence, 48 h; Potency, µM (top dose mostly 46.1 µM), inactives show at the highest dose activity, negative = toxicity, hits mostly cytotoxic; actives 2% (n = 360,000); AID 686971, 2013;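 note: potency is the fitted concentration of half-maximal effect; 0% = DMSO wells and -100% = cell-free medium wells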
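Using the IDH1-knockdown HT-1080 line run in the same batch and compound series as the NT line, viability after 48 h at 37 °C was determined by CellTiter-Glo luminescence and expressed as % activity.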
ELG1 repair inh – qHTS screen for small molecules that inhibit ELG1-dependent DNA repair in human embryonic kidney (HEK293T) cells expressing luciferase-tagged ELG1 | HEK293T ELG1-luciferase reporter, luminescence, 16 h; DNA damage induced by 5-fluorouridine | Potency, µM (doses to about 46.1 µM), without a hit: at the highest dose activity change, negative = inhibition, most hits filed as inhibitors | actives 2.3% (n = 330,000); note: potency is the fitted concentration of half-maximal effect; nearly all actives have a fitted effect of over 55% in size
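Cells (2,000 per well) received 5-fluorouridine plus test compound or DMSO and were incubated 16 hr at 37 °C, 5% CO2. Luciferase activity was read by luminescence 30 min after ONE-Glo addition; signal suppression marked inhibition of damage-induced ELG1 function.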
HT1080-NT tox – qHTS for induction of synthetic lethality in tumor cells producing 2HG: qHTS for the HT-1080-NT fibrosarcoma cell line. HT-1080-NT fibrosarcoma viability, CellTiter-Glo ATP luminescence, 48 h. Potency, µM (highest dose often 46.1 µM), for inactives: at the highest dose activity, negative = less viability, usual class: cytotoxic. actives 1.6% (n = 360,000). AID 686970, 2013;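 note: NT is the 2HG producing partner of a matched IDH1 knockdown line; potency is the fitted concentration of half-maximal effect; 0% = DMSO-treated cells and -100% = media-only wells without cells; nearly all actives have a fitted effect of over 55% in size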
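Viability of the 2HG-overproducing fibrosarcoma line after 48 hours of compound exposure at 37 degrees C was determined by luminescence with CellTiter-Glo, and concentration-effect curves were then fitted and categorized.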
Active calls of the source: *; i = inactive; u = inconclusive; x = no result given; [ ] = another dose, or the depositor's remark. Hits are enriched below; roughly 19% of the tested compounds scored in any of these assays. Unless noted, calls come from the whole dose curve; as a rule, active = well fitted curve in the direction sought with a large enough effect; inconclusive = small, poorly fitted or top-dose-only effect, or another doubt; inactive = no such curve, though single readings can be large; an effect the other way counts as inactive or inconclusive. Unless noted, % is set by controls: 0 for no effect and ±100 for the full control effect.

SMILES | TDP1 cell CPT | DT40 TDP1 no CPT | IL-1B inflam inh | HT1080 IDH1KD tx | ELG1 repair inh | HT1080-NT tox
Clc1ccc(-c2nnc3c4ccccc4nc(N4CCOCC4)n23)cc1Cl | 18µM* | 10µM* | 0 | -16% | -24% | -3%
COc1ccc2nc(NC(=O)C3CCN(S(=O)(=O)c4cccnc4)CC3)sc2c1 | 12µM* | 15µM* | -23 | -4% | u | -1%
CN1CCN(C(=O)c2cccc(S(=O)(=O)N3CCCC3)c2)CC1 | -10% | -1% | 0 | 9% | 16% | 20%
COc1ccc(C(C(=O)NC(C)(C)C)n2c(=O)c(-c3ccccc3)nc3ccccc32)cc1 (centres undefined) | u | u | -1 | -6% | x | 1%
O=C(CCNS(=O)(=O)c1ccc(Br)cc1)NCCc1ccc(Cl)cc1 | u | u | -1 | -8% | -4% | u
COc1ccc(N(C)C(=O)c2nn(-c3ccc(C)cc3)c(=O)n(C)c2=O)c(OC)c1 | 0% | -9% | x | x | x | x
OC1(c2ccc(Cl)cc2)CCN(Cc2cn[nH]c2-c2ccc(F)cc2)CC1 | 13µM* | 4.1µM* | u | u | u | 21µM*
COc1cc(OC)c(-c2nc3cnccc3n2C)cc1OC | 6% | 0% | 0 | -18% | u | 10%[9.24 µM]
Cc1noc(C)c1NC(=O)N(C)C[C@H]1Oc2ccc(NS(=O)(=O)c3cccs3)cc2C(=O)N([C@H](C)CO)C[C@@H]1C | -4% | 2% | -3 | -9% | u | 17%
O=C(Nc1ccc(Cl)cc1F)c1cc(S(=O)(=O)N2CCCCC2)ccc1F | 26% | -8% | 7 | 4% | 10% | 1%
COc1ccc(NC(=O)C2CCN(c3nc(-c4ccc(OC)c(OC)c4)no3)CC2)cc1Cl | 4.1µM* | u | x | x | x | x
COc1cccc(NC(=O)c2nn(-c3ccc(C)cc3)c(=O)n(C)c2=O)c1 | u | 15µM* | x | x | x | x
Cc1cc(C)n(-c2ccc(C(=O)N3CCN(c4ccccn4)CC3)cc2)n1 | -26% | -10% | 33 | -1% | -37% | -3%
Cc1noc(C)c1S(=O)(=O)N1CCCCC1 | -3% | 16% | -13 | -5% | 0% | 4%
COc1ccc(C[C@H]2CN3C(=NC[C@@H]3Cc3ccccc3)N2CCNC(=O)c2ccc(C)c(Br)c2)cc1 | 23µM* | 21µM* | -52* | u | 4% | u
C#Cc1ccc(NC(=O)C2(C)CCN2C(=O)Cc2ccc(C(C)(C)C)cc2)cc1 (centres undefined) | 21µM* | u | -3 | 10µM* | x | u
O=C1Nc2ccccc2N(C(=O)c2ccc(-c3ccccc3)cc2)C1c1nc2ccccc2[nH]1 (centres undefined) | u | 21µM* | 21 | 16µM* | x | u
CC1(C(=O)NS(=O)(=O)C2CC2)CCCN(C(=O)c2cccs2)C1 (centres undefined) | 5.2µM* | 6.5µM* | 37 | 4% | x | 30%
Cc1onc(-c2ccccc2)c1C(=O)Nc1cccc(S(=O)(=O)NC2=NCCC2)c1 | u | 21% | -13 | 1% | 6% | -4%[9.24 µM]
Cc1ccc2c(c1)C(=O)C(=O)N2c1ccc(C(F)(F)F)cc1 | -13% | -22% | 15 | 8% | u | 7%
CC(C)c1ccc(Cn2ccc3c4c(N)nc(NC5CC5)nc4ccc32)cc1 | 4.7µM* | 3.3µM* | x | x | x | x
CC(=O)c1ccc(-n2ccc(=O)cc2)cc1 | 7% | 0% | 9 | 16% | 15% | 0%
COc1ccc(CN(C)CC(O)COc2ccc(C(=O)c3ccccc3)cc2)c(OC)c1OC (centres undefined) | u | 16µM* | -67* | u | -9% | 21µM*
O=C(OCC(=O)N1CCc2ccccc21)[C@@H]1CC(O)CN1S(=O)(=O)c1ccc(Cl)cc1 (some centres undefined) | u | u | -22 | 5% | -3% | 1%
Cc1cc(C(=O)COc2cc(F)ccc2[N+](=O)[O-])c(C)n1CC1CCCO1 (centres undefined) | u | u | 0 | -3% | u | -7%
SMILES | TDP1 cell CPT | DT40 TDP1 no CPT | IL-1B inflam inh | HT1080 IDH1KD tx | ELG1 repair inh | HT1080-NT tox
Cc1ccc(CN2CCSc3ccc(C(=O)NCc4cccnc4)cc32)cc1 | 23µM* | u | 0 | -5% | -23% | -15%
CCCCC1CCC(C(=O)N(CCCC)c2c(N)n(CCCC)c(=O)[nH]c2=O)CC1 (centres undefined) | 12µM* | 21µM* | i | -9% | u | -13%
CC1CCN(C(=O)CSc2nc(C(C)C)nc3c2c(=O)n(C)c(=O)n3C)CC1 | 16µM* | 18µM* | -15 | -12% | u | -9%
COc1ccc(Nc2ccc(OC)cc2)cc1 | -15% | -4% | -52* | 12% | u | 10%
COc1ccc(NC(=O)/C(C#N)=C/c2c(C)nn(-c3ccc(F)cc3)c2Cl)cc1OC | u | u | u | -23% | -15% | -24%
O=C(Nc1ccc(N2CCOCC2)c(Cl)c1)c1ccc(Br)o1 | u | 11µM* | -74* | -8% | u | u
COc1ccccc1CN(Cc1nc2ccccc2c(=O)[nH]1)S(=O)(=O)c1ccc(C)cc1 | u | u | -12 | 0% | 23µM* | -8%
NC(=O)C1CCCN(Cc2ccc3c(c2)CN(Cc2ccccc2)CCO3)C1 (centres undefined) | 6%[9.04 µM] | -18% | x | x | x | x
CCc1ccc(C(O)c2ncc(-c3cccc(C(F)(F)F)c3)[nH]2)cc1 (centres undefined) | u | 23µM* | -4 | u | x | 23µM*
COc1cccc(NC(=O)Nc2nc(SC(C)(C)C)ns2)c1 | 15µM* | u | -73* | u | 0% | u
Cc1cccc(-c2nc3cc(NC(=O)COc4ccccc4F)ccc3o2)c1 | -3% | -9% | x | x | x | x
COCCNc1c(-c2cc3ccc(C)c(C)c3[nH]c2=O)nc2ccccn12 | u | 18µM* | -59* | 6% | u | 9%
O=C(Nc1ccccc1F)c1ccc([N+](=O)[O-])s1 | 21µM* | 21µM* | -68* | u | 23µM* | u
COc1ccc(-c2c3c(=O)n(C)c(=O)n(C)c3c3c(-c4ccc(C)cc4)nc4ccccc4n23)cc1 | -12% | -23% | x | x | x | x
Cc1cccc(-n2ncc3c(NCc4ccccn4)ncnc32)c1 | u | u | u | -2% | u | 1%
